Assay results from PubChem BioAssay AID485364 (National Center for Advancing Translational Sciences (NCATS), 2010).
In all, about 360,000 compounds went through this assay and about 11,000 (3.1%) were called active. Where a call stands in place of a potency, no number is given. Roughly 4% stayed inconclusive and do not appear here. Calls come from the whole dose curve; as a rule, active = well fitted inhibition curve with a large enough effect; inconclusive = small, poorly fitted or top-dose-only effect; inactive = no such curve, though single readings can be large or run the other way. This excerpt belongs to a sample that is enriched for actives.

Target: Schistosoma mansoni thioredoxin glutathione reductase (TGR) (UniProt Q962Y6)
Experiment: qHTS Assay for the Inhibitors of Schistosoma Mansoni Peroxiredoxins; note: nearly all actives have a fitted effect of over 60% in size
Settings: purified TGR, DTNB reduction, TNB absorbance 405 nm; series mostly up to 114 µM
Summary of the method: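 First, TGR (20 nM dispensed) and NADPH were mixed with compound. Second, a 15 min room-temperature incubation followed. Third, further NADPH and then DTNB were added to start the reaction. Finally, TNB absorbance was monitored kinetically.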
Potency is the fitted concentration of half-maximal effect.

SMILES | Potency
COc1ccc(CN(Cc2ccc(OC)cc2)C(=O)c2cccs2)cc1 | inactive
Cc1ccc(NC(=O)CN2C(=O)CC(C)Sc3ccccc32)c(C)c1 (stereo not drawn) | inactive
CCC(=O)N1CCc2cc(S(=O)(=O)NC(C(=O)Nc3ccc(C(C)=O)cc3)C(C)C)ccc21 (stereo not drawn) | inactive
COC(=O)c1cnc(N2CCN(c3ccccc3OC)CC2)c2ccccc12 | inactive
Cc1cccc(CSc2ccc(-c3cccs3)nn2)c1 | inactive
CCOC(=O)c1c(NC(C)=O)c2c3c(sc2n1Cc1c(C)cc(C)cc1C)CCCC3 | inactive
Cc1ccc(-c2c3c(=O)n(C)c(=O)n(C)c3cn2-c2ccccc2O)cc1 | inactive
O=C(CC1Oc2ccccc2NC1=O)NCc1ccc(F)cc1 (stereo not drawn) | inactive
COc1ccc(N2C(=O)C3C(C2=O)C(C(=O)c2ccccc2)N2CCCC32)cc1 (stereo not drawn) | 22.4 µM (active)
CCOC(=O)c1ccc(NC(=O)CC2C(=O)N(c3cccc(OC)c3)C(=O)N2C2CCCCC2)cc1 (stereo not drawn) | inactive
CC(C)(C)c1ccc(C(=O)Nc2ccc3c(c2)CCCN3C(=O)c2cccs2)cc1 | inactive
O=C(CSc1nc(-c2ccco2)cc(C(F)(F)F)n1)N1CCc2ccccc2C1 | 11.2 µM (active)
Cc1cc(NS(=O)(=O)c2ccc(NC(=O)c3ccccc3C)cc2)nc(C)n1 | inactive
COc1ccccc1-n1c(-c2ccc(C)cc2)cn2c3c(=O)n(C)c(=O)n(C)c3nc12 | inactive
CN(C)N=Nc1ccc2nc[nH]c2c1 | 39.8 µM (active)
COc1ccccc1OCC(=O)Nc1nnc2n1CCS2 | inactive
O=C(NCc1ccccc1)C(=O)NCC(c1ccco1)S(=O)(=O)c1ccc(Cl)cc1 (stereo not drawn) | 50.1 µM (active)
Cc1cccc(CC(=O)N2CC(=O)Nc3ccc(F)cc3C2c2ccccc2)c1 (stereo not drawn) | inactive
Cc1ccc(-c2nnc(SCC(=O)NCc3ccccc3)nc2-c2ccc(C)cc2)cc1 | inactive
CCOc1ccc(CNCCSc2nnnn2C)cc1 | inactive
CC(C)Cn1c(=O)c2ccccc2n2c(CCC(=O)N3CCN(c4cccc(Cl)c4)CC3)nnc12 | inactive
CCC1Oc2ccc(Cl)cc2N(CC(=O)O)C1=O (stereo not drawn) | inactive
COc1ccc(CNc2nc(-c3ccc(Cl)cc3)nn2C(=O)c2ccccc2)cc1 | inactive
O=C(CCSCc1ccccc1F)N1CCN(c2ccc(Cl)cc2)CC1 | inactive
CCOC(=O)C1CCN(c2csc3ccc(C)cc3c2=O)CC1 | inactive

SMILES | Potency
CCOc1cccc(C(=O)Nc2nnc(S(=O)(=O)N(C)c3ccc(C)cc3)s2)c1 | inactive
O=C(NCc1ccco1)c1cc2sccc2n1Cc1ccc(F)cc1 | inactive
CC(C)c1ccc(C2C(C#N)=C(N)Oc3c2oc(CO)cc3=O)cc1 (stereo not drawn) | inactive
CSc1ncc(Cl)c(C(=O)Nc2ccc(S(=O)(=O)N3CCCC(C)C3)cc2)n1 (stereo not drawn) | inactive
O=C(Cc1ccc(S(=O)(=O)N2CCCC2)s1)NC1CCCCCC1 | inactive
Cc1cccc(N2CCN(C(=O)c3cc4c(=O)oc5ccccc5c4s3)CC2C)c1 (stereo not drawn) | inactive
C=CCOC(=O)C1=C[C@@H](c2ccccc2)C[C@@H](OCc2ccc(CO)cc2)O1 | inactive
Cc1ccc(-c2nn(-c3cccc(F)c3)cc2CNCCc2ccncc2)o1 | inactive
CCn1cc(C(=O)N2CCN(c3cc(C)ccc3C)CC2)c(=O)c2cc(S(=O)(=O)N(C)C3CCCCC3)ccc21 | inactive
COc1cc(C2CC(=O)c3cnc(NC(C)=O)nc3C2)cc(OC)c1OC (stereo not drawn) | inactive
Cc1cc([N+](=O)[O-])c(-c2ccc(/C=N/n3cnnc3)o2)cc1Cl | 50.1 µM (active)
Cc1cc(SCc2c(F)cccc2Cl)nc(=O)[nH]1 | inactive
COc1ccc(/C=C/C(=O)c2cc(Br)ccc(=O)c2O)cc1 | 15.8 µM (active)
CCn1c(=O)cc(SCC(=O)NCc2ccc3c(c2)OCO3)c2ccccc21 | inactive
CC1CSc2nnc(CCc3ccccc3)n21 (stereo not drawn) | inactive
CCN1CC=C2C(C#N)=C(N)C(C#N)(C#N)[C@H](c3ccoc3)[C@H]2C1 | inactive
Brc1cccc(-c2nnn3c2nc(NC2CCCCC2)c2ccccc23)c1 | inactive
CN(C)S(=O)(=O)c1cccc(NC(=O)COC(=O)/C=C/c2cccs2)c1 | inactive
CCc1ccccc1N(C)C(=O)C1CCCN(c2ncnc3onc(-c4ccc(F)cc4)c23)C1 (stereo not drawn) | inactive
O=C(Cn1ncc2c3ccccc3n(Cc3ccccc3)c2c1=O)NCc1ccccn1 | inactive
CCN(Cc1ccccc1)S(=O)(=O)c1ccc2c(c1)CCCN2C(C)=O | inactive
Cc1ccc(Cl)cc1N1CCN(S(=O)(=O)c2cc3[nH]c(=O)c(=O)[nH]c3cc2C)CC1 | inactive
COCc1cc(C(C)=O)ccc1OC | inactive
Cc1nnc(NC(=O)CCCOc2ccccc2)s1 | inactive
COc1ccc(OC)c(NC(=O)CSc2nc3ccccc3nc2N2CCCCC2)c1 | inactive

SMILES | Potency
CCCn1c2ccccc2c2cnn(CC(=O)N(CC)c3cc(C)ccc3C)c(=O)c21 | inactive
Cc1ccc(S(=O)(=O)N2CCCc3cc(NS(=O)(=O)c4cc(C)ccc4C)ccc32)cc1 | inactive
CCOCCCNC(=O)c1c(NC(=O)c2nc(SC)ncc2Cl)sc2c1CCCC2 | inactive
CC(C)c1ccc(C2CC(=O)N3CN(C4CCCCC4)CSC3=C2C#N)cc1 (stereo not drawn) | 6.31 µM (active)
CC1=C(C/C=C(\C)CCCC(C)CCCC(C)CCCC(C)C)C(=O)c2ccccc2C1=O (stereo not drawn) | 28.2 µM (active)
COCCNC(=O)c1ccc2c(c1)N(Cc1cccc(Cl)c1)C(=O)c1ccccc1S2(=O)=O | inactive
Cc1cc(O)c(C(c2ccccc2)N2CCN(c3ccccc3F)CC2)c(=O)n1Cc1ccco1 (stereo not drawn) | 3.16 µM (active)
CCOC(=O)c1ccc(NC(=O)Cn2c(=O)n(-c3ccc(C)cc3)c(=O)c3c2cnn3C)cc1 | inactive
Cc1cc(NC(=O)CCS(=O)(=O)c2ccc(F)cc2)no1 | 17.8 µM (active)
Cc1cc(C)cc(C(=O)NC2C(=O)N3C(C(=O)O)=C(CSc4nnc(C)s4)CSC23)c1 (stereo not drawn) | 5.01 µM (active)
COc1cccc(N2C(=O)CC(N3CCc4ccccc4C3)C2=O)c1 (stereo not drawn) | 39.8 µM (active)
Cc1[nH]c2ccccc2c1C(=O)CN1CCCC(C)C1 (stereo not drawn) | 25.1 µM (active)
CC(C)(C)c1ccc(S(=O)(=O)N2CCN(C(=O)c3cc(-c4ccc(Br)cc4)n[nH]3)CC2)cc1 | inactive
CCCc1cc(=S)n2c([nH]c3ccccc32)c1C#N | 0.631 µM (active)
Cc1cc(C(=O)Nc2cccc(C(F)(F)F)c2)c2c(C)nn(-c3cccc(F)c3)c2n1 | inactive
COc1ccc(C2C(=O)N(C3CCCCCC3)CC(=O)N2CCc2ccc(Cl)cc2)cc1OC (stereo not drawn) | inactive
CC(C)CCN1CCN(Cc2ccc(C(F)(F)F)cc2)CC1CCO (stereo not drawn) | inactive
COc1ccc2c(c1)C=C(C(=O)NCc1cc(Br)ccc1OC)CO2 | inactive
C=CCNC(=O)/C(=C\c1cccc([N+](=O)[O-])c1)NC(=O)c1ccccc1 | inactive
CCc1ccccc1NC(=O)CSc1nnc(-c2ccccc2)c(-c2ccccc2)n1 | inactive
O=C(CS(=O)(=O)c1ccccc1)Nc1ccc(S(=O)(=O)Nc2ccccn2)cc1 | inactive
Cc1ccc(CN2CCCn3nc(C(=O)NCc4ccccc4Cl)cc3C2=O)cc1 | inactive
COc1cccc(N(CC(=O)N2CCc3ccccc3C2)S(C)(=O)=O)c1 | inactive
Cc1ccc(C(=O)Nc2ccccc2F)cc1S(=O)(=O)N1CCOCC1 | inactive
CC(Sc1oc(-c2ccco2)nc1S(=O)(=O)c1ccc(Br)cc1)c1ccccc1 (stereo not drawn) | inactive

SMILES | Potency
CCOC(=O)c1c(NC(=O)COc2cc(C)ccc2C(C)C)sc(C)c1C | inactive
COc1ccc(N2CCN(C(=O)c3c(C)oc4nc(C)nc(N5CCCC5)c34)CC2)cc1 | inactive
CCCOc1ccc(NC(=O)CC2C(=O)N(C)C(=S)N2Cc2ccc3c(c2)OCO3)cc1 (stereo not drawn) | inactive
CCCCN(CC)C(=O)c1c[nH]c2ccc(S(=O)(=O)Nc3cccc(OC)c3)cc2c1=O | inactive
CCOC(=O)c1cnc(COc2ccccc2Cl)[nH]c1=O | inactive
CSc1ncccc1C(=O)Nc1ccc(C)cn1 | inactive
Cc1ccc(Cn2c(CNC(=O)Cc3cccc(C)c3)nc3cccnc32)cc1 | inactive
COC(=O)CN(C(=S)Nc1ccc(Cl)cc1)C1CC(=O)N(c2ccc(OC)cc2)C1=O (stereo not drawn) | inactive
COc1cccc(N2C(=O)C3CCCN3C2c2ccc(F)cc2)c1 (stereo not drawn) | inactive
NC(=O)C1=C[C@H](c2csc3ccccc23)C[C@H](OCc2ccc(CO)cc2)O1 | inactive
Cc1ccc(CN2CCNC(=O)C2CC(=O)NCc2csc(C(C)C)n2)cc1 (stereo not drawn) | inactive
Cc1ccc(N2C(=O)CC(Sc3ncn[nH]3)C2=O)cc1 (stereo not drawn) | 0.447 µM (active)
COc1ccc(-n2c(=O)c3c(c4cc(OC)ccc4n3C)n(Cc3cccc(C)c3)c2=O)cc1 | inactive
Cc1occc1C(=O)N1CCCc2ccccc21 | 44.7 µM (active)
CCCNC(=S)N1CCC(NC(=O)c2ccc(OC)cc2)CC1 | inactive
CCOC(=O)c1cc2c(=O)[nH]c(C(Cl)(Cl)Cl)nc2o1 | 17.8 µM (active)
CCN1CCN(C(c2ccc(C)cc2)c2c(O)cc(C)n(Cc3ccco3)c2=O)CC1 (stereo not drawn) | 4.47 µM (active)
O=C(c1cnn(-c2ccc(F)cc2)c1-n1cccc1)N1CCN(c2ccc(F)cc2)CC1 | inactive
Cc1ccc(OCCSc2nc3ccc(NC(=O)COc4ccc(C)cc4)cc3s2)cc1 | inactive
CN(C)S(=O)(=O)c1ccc(NC(=O)N2CCOCC2)cc1 | inactive
COC(=O)c1ccc(NC(=O)CSc2n[nH]c(-c3ccccc3)n2)cc1 | inactive
Cc1cccc(C(=O)N2c3nc(-c4ccco4)nn3C3(CCCCC3)[C@@H]3CCCC[C@@H]32)c1 | 35.5 µM (active)
CCc1cc2c(-c3ccccc3)cc(=O)oc2c2c1OCN(Cc1ccc(C)cc1)C2 | inactive
